Pf growth 48h – inhibits P. falciparum growth in the first generation, 48 h. Potency, µM (top dose mostly 28.7 µM), hits mostly inhibitors. actives 5.9% (n = 310,000). AID 504832. P. falciparum luciferase growth in erythrocytes, 48 h
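Here the parasites carry a stable luciferase gene and grow inside erythrocytes in Albumax-based RPMI medium with compound for one erythrocytic cycle. Activity is scored as loss of luminescent signal.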
HCV inh – HCV inhibition; Huh7.5.1 HCVcc-Cre infection, luciferase reporter, 44 h; Potency, µM (titrated, usually from 41.8 µM), most hits filed as inhibitors; actives 3.4% (n = 340,000)
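Reporter virus HCVcc-Cre (~0.5 moi) infects cells exposed to compound; seeding density 1,000 cells/well with 4 h settling beforehand. Luminescence, 15 sec read, taken 44 h post-infection following a 15 min RT substrate incubation.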
AMA1-RON2 inh – inhibitors of Plasmodium falciparum AMA1-RON2 interaction. AlphaScreen AMA1-biotinylated RON2 peptide binding. Potency, µM (series often up to 58.2 µM), most hits filed as inhibitors. actives 0.2% (n = 360,000); also: nearly all actives have a fitted effect of over 45% in size
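AMA1 (3D7) with his tag at 25 nM final met compounds first, then biotinylated RON2 peptide at 25 nM; detection used donor plus acceptor beads, 10 µg/mL apiece, read by AlphaScreen after 30 min at room temperature.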
Pf growth 96h – P. falciparum growth inhibition at 96 hours. P. falciparum luciferase reporter growth, 96 h. Potency, µM (doses to about 28.7 µM), hits mostly inhibitors. actives 6.9% (n = 320,000)
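Erythrocytes infected with luciferase-expressing P. falciparum were dispensed at 2% hematocrit and 0.05% parasitemia (final), then incubated with compounds 96 hours at 37 C in 5% CO2. Luminescence after detection reagent addition reported growth.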
Numbers stand for hits; – = inactive; ? = inconclusive; · = no result shown; [ ] = another dose, or the depositor's remark. An excerpt weighted towards active compounds, which were near 11% of everything screened. Calls follow the shape of the dose curve; as a rule, active = well fitted curve in the direction sought with a large enough effect; inconclusive = small, poorly fitted or top-dose-only effect, or another doubt; inactive = no such curve, though single readings can be large; an effect the other way counts as inactive or inconclusive.

SMILES	Pf growth 48h	HCV inh	AMA1-RON2 inh	Pf growth 96h
O=C1CC[C@@H](CN(Cc2ccccc2)Cc2cn[nH]c2-c2cc3ccccc3o2)N1	?	–	–	15µM
CCC(C(=O)NCc1ccco1)N(C(=O)CNS(=O)(=O)c1ccccc1)c1ccccc1C (stereo unspecified)	–	–	–	–
CCN(C(=O)COC(=O)c1ccccc1NCCO)c1cccc2ccccc12	?	?	–	10µM
Cc1onc(-c2ccccc2)c1CNC(=O)Nc1ccc(C(F)(F)F)cc1	6.57µM	?	–	4.15µM
COc1ccc(NC(=O)COC(=O)Cn2cnc3ccccc32)cc1	·	–	–	·
O=C(NCCN1CCCC1)c1ccc(Cn2c(=S)[nH]c3ccc(Br)cc3c2=O)cc1	?	?	–	–
O=C1CC2(CCCC2)Oc2ccccc21	·	–	–	·
CCOC(=O)N1CCN(c2cc(=O)n(-c3ccccc3Cl)c(=O)[nH]2)CC1	–	–	–	–
CCOc1ccccc1N1CCN(Cc2cccc(OC)c2O)CC1	3.29µM	?	–	·
Cc1ccc(CN2C3CCCC2CC(NC(=O)c2ccc(C)cc2)C3)cc1 (stereo unspecified)	?	32µM	–	–
O=C(COc1ccc(Br)cc1)Nc1ccc([N+](=O)[O-])cn1	–	–	–	4.15µM
COc1ccc(N2CC(C(=O)Nc3ccccc3N3CCCC3)CC2=O)c(OC)c1 (stereo unspecified)	–	8.9µM	–	–
COc1ccc(NC(=O)c2noc3c2CCCCC3)cc1	–	–	–	–
CCOc1ccc(NC(=O)CSc2nc(NS(=O)(=O)c3ccc(C)cc3)cc(=O)[nH]2)cc1	–	–	–	–
CNC(=O)c1ccc(-n2cccn2)nc1	–	–	–	–
CC1=C(C(=O)N(C(C)C)C(C)C)CC(CC(=O)NCc2ccco2)C(=O)N1Cc1ccccc1 (stereo unspecified)	·	·	–	·
CCN(CC)S(=O)(=O)c1cc(NC(=O)Cc2ccsc2)ccc1C	?	13µM	–	?
Cc1sc2nc(C3CC3)nc(SCC(=O)NCc3ccco3)c2c1C	–	–	–	–
Cc1ccc(SCCC(=O)N/N=C/c2ccccc2O)cc1	14.7µM	?	–	?
O=C(N/N=C/c1ccccn1)c1ccc([N+](=O)[O-])cc1	?	–	–	8.3µM
O=C(Oc1cccccc1=O)c1ccccc1	?	–	–	15µM
CCOc1ccccc1NC(=S)NC(=O)C1CC1	5.22µM	–	–	?
Cc1cccc(NC(=O)CCC2CCN(C(=O)c3ccc(C)s3)CC2)c1	?	?	–	?
O=C1C=C(c2ccc(Cl)c(C(F)(F)F)c2)C[C@@H](c2ccc3c(c2)OCO3)C1	?	?	–	–
O=C(C1CCCN(S(=O)(=O)c2ccc(Br)s2)C1)N1CCN(c2ccccc2)CC1 (stereo unspecified)	8.28µM	10µM	?	–
SMILES	Pf growth 48h	HCV inh	AMA1-RON2 inh	Pf growth 96h
COc1ccccc1N1CCN(Cc2cc(Br)c(O)c3ncccc23)CC1	·	3.98µM	–	?
COc1ccc(NC(=O)/C(Cl)=C(/Cl)S(=O)Cc2ccccc2Cl)cn1 (stereo unspecified)	?	2.8µM	–	7.4µM
O=C(COc1ccccc1-c1ccccc1)N/N=C/c1cccc2ccccc12	?	1.8µM	–	9.3µM
COc1ccc(NC(=O)c2ccco2)cc1NC(=O)c1ccco1	–	–	–	–
Cc1ccc(C)c(OCCC(=O)NNC(=O)c2cc(C)oc2C)c1	?	–	–	–
C#CCOc1ccc(C2C3=C(CC(C)(C)CC3=O)N(CC(=O)O)C3=C2C(=O)CC(C)(C)C3)cc1OC	–	–	–	?
O=C(Nc1ccn(CCCNCc2ccccc2)c(=O)n1)OCc1ccccc1	·	0.56µM	–	·
O=C(Cc1ccc(Br)cc1)NCCc1ccc(F)cc1	–	–	–	–
O=C(Nc1ccccc1)N1CCC(c2nc(-c3ccc(S(=O)(=O)N4CCOCC4)cc3)no2)CC1	?	10µM	–	8.3µM
CCCn1c2c(c(O)c(C(=O)Nc3ncccc3C)c1=O)CCCC2	–	11µM	–	–
O=C(NC(=S)Nc1ccccc1O)c1cncc(Br)c1	·	–	–	·
O=C(Cc1ccc(Cl)cc1)Nc1ccc(N2CCN(C(=O)c3ccco3)CC2)c(Cl)c1	12µM	?	–	–
Cc1nc2ccc(S(=O)(=O)NC(C(=O)NCc3ccco3)C(C)C)cc2s1 (stereo unspecified)	–	–	–	–
CCN(CC)C(=O)c1sc(NC(=O)c2ccoc2C)c(C(=O)OC)c1C	–	–	–	–
Cc1ccc2nc(-c3ccncc3)cc(C(=O)N3CCOCC3)c2c1	–	–	–	10µM
Cc1cc(O)c(C=O)c2c1C(=O)Oc1c(CO)c(O)c3c(c1O2)C(O)OC3=O (stereo unspecified)	–	–	1.1µM	–
Cc1nc(Nc2ccc(Cl)cc2)c2nnn(Cc3ccccc3)c2n1	?	31.6µM	–	–
CC1(C)C(=O)OC(c2cccn2-c2cccc([N+](=O)[O-])c2)C2(CCCCC2)C1=O (stereo unspecified)	13µM	–	·	–
C#CCOCCOCCOCCNc1nc(N2CCN(C(=O)C([C@@H](C)CC)n3cc(C(N)CO)nn3)CC2)nc(N2CCN(C(=O)[C@H](CCC(=O)O)n3cc(C(N)[C@H](C)CC)nn3)CC2)n1 (stereo partly specified)	–	·	·	–
COc1ccc(OC)c(C2=Nn3c(nnc3-c3cccc(OC(C)C)c3)SC2)c1	8.3µM	10µM	–	?
CC[C@@]1(C(=O)OC)N[C@H](CN(C)C(=O)Nc2ccc(F)cc2)[C@@H]2C(=O)N(C)C(=O)[C@@H]21	·	–	–	·
O=C(c1cnc2ccc3ccccc3c2c1)c1cc(F)ccc1O	3.7µM	5.6µM	–	?
COc1cc([N+](=O)[O-])ccc1-c1ccc(/C=N/NC(=O)c2ccccc2O)o1	2.6µM	·	·	?
COc1cccc(CN(C)CC(=O)Nc2ccccc2C(C)C)c1	?	–	–	–
COc1ccc(CCNc2ncnc3cc(OC)c(OC)cc23)cc1OC	13.1µM	10µM	–	–
SMILES	Pf growth 48h	HCV inh	AMA1-RON2 inh	Pf growth 96h
Cc1ccc(NC(=O)c2cccc3c2C(=O)N(C2CCCCC2)C3)cc1	–	–	–	11.7µM
COc1ccc(C[C@@H]2c3cc(OC)c(OC)cc3CC[N@+]2(C)CCC(=O)OCCCCCOC(=O)CC[N@@+]2(C)CCc3cc(OC)c(OC)cc3[C@H]2Cc2ccc(OC)c(OC)c2)cc1OC	–	·	·	–
CC1=C(C(=O)OC(C)C)C(c2ccc(Cl)cc2)n2c(sc(=Cc3ccc(OCC(=O)O)cc3)c2=O)=N1 (stereo unspecified)	·	·	–	·
Cc1cc2cc(CCNC(=O)c3cccc([N+](=O)[O-])c3)c(=O)[nH]c2cc1C	–	?	–	?
Clc1ccc(OCCCN2CCCCC2)c(Br)c1	–	?	–	?
CC(C)OC(=O)c1cc2c(ccn2-c2ccc(F)cc2)n1CC(=O)N1CCN(C(=O)c2ccco2)CC1	1.7µM	?	–	?
CCCN(Cc1nnc(-c2ccccc2Cl)o1)C(=O)c1cc([N+](=O)[O-])cc([N+](=O)[O-])c1	?	–	–	?
CCOc1ccc(N2C(=O)CC(NCCNc3ccc(C(=O)c4cccs4)cc3)C2=O)cc1 (stereo unspecified)	–	?	–	–
CCc1ccccc1NC(=S)N(Cc1cccnc1)Cc1ccco1	?	–	–	8.3µM

Screening data from PubChem.
